Screens (PubChem)
ALR inh: human ALR oxidase inhibition via reduced H2O2 | purified ALR, DTT oxidation, H2O2 HRP-luminol luminescence | inhibition, % (no concentration beside the values) | 290,000 tested, 3.8% active | AID 485317;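 active = mean replicate inhibition above about 79%, with every replicate also reaching it, limit read from the data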
Target sequence (P55789 whole entry, looked up): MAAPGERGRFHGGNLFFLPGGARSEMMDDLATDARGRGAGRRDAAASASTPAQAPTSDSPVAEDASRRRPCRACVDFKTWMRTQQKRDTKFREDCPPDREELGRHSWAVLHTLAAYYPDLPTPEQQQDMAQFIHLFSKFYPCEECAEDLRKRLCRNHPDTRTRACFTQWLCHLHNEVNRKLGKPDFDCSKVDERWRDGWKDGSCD
CSC inhib: cancer stem cell inhibition. cancer stem cell-like cells viability, luminescence. inhibition, % at 7.5 µM. 300,000 tested, 1.1% active. AID 2717; in the data active = inhibition above about 75%; tested in HMLE shEcad cells
PP5 primary: inhibitors of human protein phosphatase 5 (PP5); purified PP5c, OMFP substrate fluorescence; 320,000 tested, 0.18% active; inhibition, % at 6.7 µM; P53041;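 active = inhibition above the campaign's mean inhibition across all tested compounds plus 3 SD, cut at about 9.5% in these data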
Calb FLC: affects C. albicans growth with fluconazole | C. albicans CaCi-2 (fluconazole-resistant clinical isolate) + fluconazole, Alamar Blue growth, 48 h | growth inhibition, % (no concentration beside the values) | 300,000 tested, 0.57% active | AID 1979;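 active = growth inhibition above about 58% in most replicates, limit read from the data, passing the limit was not always enough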;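 also: all wells also contain fluconazole at 8 µg/ml as a sub-toxic cotreatment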
PP1 inh: blocks human PP1-alpha phosphatase, a PP5 counter-screen | P62136 | purified PP1alpha, OMFP fluorescence | inhibition, % at 6.7 µM | 320,000 tested, 0.9% active;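 active = inhibition above the mean inhibition of all tested compounds plus 3 SD, computed separately for each screening campaign, cut at about 15% in these data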
Target sequence (P62136 whole entry, looked up): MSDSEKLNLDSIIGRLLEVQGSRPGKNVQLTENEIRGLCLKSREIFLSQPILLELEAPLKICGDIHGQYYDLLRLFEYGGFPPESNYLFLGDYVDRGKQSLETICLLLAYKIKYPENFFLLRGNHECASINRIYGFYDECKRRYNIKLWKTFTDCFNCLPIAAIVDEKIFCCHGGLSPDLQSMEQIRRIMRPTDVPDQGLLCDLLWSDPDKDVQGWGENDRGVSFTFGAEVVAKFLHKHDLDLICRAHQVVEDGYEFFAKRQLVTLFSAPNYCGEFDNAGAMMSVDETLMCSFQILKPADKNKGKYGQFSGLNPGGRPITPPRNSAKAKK
Large screens that a line does not name were inactive. Sampled rows, rich in hits. Any-hit rate of the full collection: about 5.4%.

C[C@]12CCC3[C@@H](CC[C@H]4C[C@@H](O)CC[C@]34C)C1CCC2=O (some centres not stated)	Calb FLC 80
Cc1ccc(S(=O)(=O)N2CC2(C)CCl)cc1 (configuration not stated)	none
Cc1c2cnn(CC(=O)N3CCC4(CC3)OCCO4)c(=O)c2c(C)n1Cc1ccccc1F	none
CCn1c(NN=O)nc2ccccc21	Calb FLC 80.4
Cc1cc(N=Nc2ccccc2C)ccc1N	ALR inh 86
Cc1nn(Cc2ccccc2)c(C)c1C(=O)NCc1ccccc1	none
CN(C)P1(N(C)C)=Nc2c(c(N)nn2C)C(c2ccccc2)=N1	ALR inh 86.2
CCOC(=O)c1c(NC(=O)C(c2ccccc2)c2ccccc2)sc2c1C1CCN2CC1	CSC inhib 81.5
O=C1NC(=O)N(CCc2ccc(F)cc2)C(=O)/C1=C/c1cccs1	none
CCN1/C(=C\C=C\C2=[N+](CC)c3ccccc3C2(C)C)C(C)(C)c2ccccc21	ALR inh 88, CSC inhib 93
Cc1ccc(-n2c(C)nc3cc(Cl)ccc3c2=O)nc1	none (no result: ALR inh)
N/C(=N\[N+](=O)[O-])N/N=C/c1ccc(O)cc1	ALR inh 97
O=C(Cc1ccccc1)OCC(=O)c1ccc(F)cc1	none (no result: PP5 primary, Calb FLC, PP1 inh)
C=CCN1C(=O)/C(=C/c2cccs2)C(=O)NC1=S	ALR inh 96.3
Cc1cc(C)n(-c2ccc(NN=C(C#N)C#N)cc2)n1	ALR inh 98.4
O=c1c2ccccc2[nH]c(=S)n1-c1ccc2c(c1)OCO2	none
O=C(Cn1ncc2ccsc2c1=O)N1CCC2(CC1)OCCO2	none
CCOC(=O)c1c(NC(=O)c2c(N)n(CCCOC)c3nc4ccccc4nc23)sc2c1CCCC2	none
Fc1ccc(NC2=NCCS2)cc1Cl	none
COc1ccc(CCN)cc1O	none (no result: Calb FLC)
COCCNC(=O)Cn1cc(/C=C2\C(=O)NC(=O)N(c3cccc(C)c3C)C2=O)c2ccccc21	ALR inh 92
CC(=O)Nc1ccccc1C(=O)OCC(=O)c1ccccc1Cl	none
CC(C)(C)c1cc([N+](=O)[O-])cc(C(C)(C)C)c1O	none (no result: ALR inh)
CCOC(=O)c1c(/N=C/c2c(O)n(-c3cccc(C)c3)c(=O)[nH]c2=O)sc2c1CCCC2	none
O=c1[nH]c(=S)n(CCC2=CCCCC2)c(O)c1/C=N/Nc1ccccc1	ALR inh 97.0
C/C(=N\NC(=S)Nc1ccccc1)c1c(O)n(C)c(=O)n(C)c1=O	ALR inh 92
COc1cc(C)cc2oc(=O)c(CC(=O)N3C[C@H]4C[C@@H](C3)c3cccc(=O)n3C4)c(C)c12	none
CCn1c(P(C)(=O)O)nc2ccccc21	none (no result: ALR inh)
O=C1CC(c2cccnc2)=NN1c1ccc(Cl)cc1Cl	none
Cn1cc(C(=O)NCc2ccccc2)c2ccccc21	none (no result: ALR inh)
C[C@@H]1O[C@@H](O[C@@H]2C=C3CCC4C(CC[C@]5(C)[C@@H](c6ccc(=O)oc6)CC[C@]45O)[C@@]3(C)CC2)[C@H](O)[C@H](O)[C@H]1O (some centres not stated)	CSC inhib 101 (no result: Calb FLC)
CC[C@@]1(O)C(=O)OCc2c1cc1n(c2=O)Cc2cc3c(NC(=O)CN)cccc3nc2-1	CSC inhib 108.3
CC[C@@]1(O)C(=O)OCc2c1cc1n(c2=O)Cc2cc3ccccc3nc2-1	none (no result: Calb FLC)
COC(=O)C1=C(c2ccccc2OCc2ccccc2)C[C@@H]2CC[C@H]1N2C(=O)NCCOc1ccc(OC)cc1	none (no result: Calb FLC)
O=c1[nH]c(=S)n(CCC2=CCCCC2)c(O)c1C=NC1CCN(Cc2ccccc2)CC1	none
CCc1ccccc1NC(=O)CSc1nnc([C@@H](N)Cc2c[nH]c3ccccc23)o1	none
O=C(O)C12C3CCCC1C32c1ccccc1 (configuration not stated)	ALR inh 99
COC(=O)c1nc(-c2ccc3c(n2)C(=O)C(N)=C(OC)C3=O)c(N)c(-c2ccc(OC)c(OC)c2O)c1C	CSC inhib 112.8
CCN1CCN(C(=O)COc2ccc(S(=O)(=O)N3CCOCC3)cc2C)CC1	none
CC1=NCCc2c1[nH]c1cc(O)ccc21	ALR inh 99 (no result: Calb FLC)
C=CCN1C(=O)/C(=C/c2ccc(N3CCOCC3)o2)C(=O)NC1=S	none
O=C1C2CCCN2C(c2ccccc2)N1c1ccccn1 (configuration not stated)	Calb FLC 62.6
Cc1[nH]c2ccccc2c1C1=CCNCC1	ALR inh 93.9
COc1ccc2[nH]cc(C3=CCNCC3)c2c1	ALR inh 96.6 (no result: Calb FLC)
Cc1ccc(NC(=O)CSc2nnc([C@@H](N)Cc3c[nH]c4ccccc34)o2)c(C)c1	ALR inh 97.7, Calb FLC 109.3
CCN(CC)c1ccc(CC2C(=O)N(C)C(=O)N(C)C2=O)cc1	ALR inh 98.8
Cc1c(C(=O)c2cccc3ccccc23)c2cccc3c2n1[C@H](CN1CCOCC1)CO3	CSC inhib 100.1
C[C@@H]1O[C@@H](O[C@@H]2C=C3CC[C@@H]4C(CC[C@]5(C)[C@@H](c6ccc(=O)oc6)CC[C@]45O)[C@@]3(C)CC2)[C@H](O)[C@H](O)[C@H]1O (some centres not stated)	CSC inhib 107 (no result: Calb FLC)
O=C1NC(=O)N(Cc2ccccc2)C(=O)/C1=C/c1cnn(-c2ccccc2)c1	none
O=C(O)CC[N+](=O)[O-]	none (no result: Calb FLC)
COP(=O)(OC)C1(Nc2ccc(C)cc2)CCCCC1	ALR inh 98.6
CCOC(=O)C1=C(N)Oc2cc(C)oc(=O)c2C12C(=O)N1c3c(cc(OC)cc32)C(C)=CC1(C)C (configuration not stated)	none
O=C(CN1CCOCC1)c1cccc2ccccc12	none
O=C(NC1CCCCC1)Oc1cc2oc(=O)sc2cc1Cl	ALR inh 92
C#CCN(C)C(C)Cc1ccccc1 (configuration not stated)	none
CN(C)c1ccc(CN2CC=C(c3ccc(F)cc3)CC2)cc1	none
Nc1ccc(N=Nc2ccccc2)cc1	ALR inh 97.6
O=c1c2ccccc2nc(-c2ccccc2Cl)n1-c1cccc(O)c1	none (no result: PP5 primary, PP1 inh)
Cc1cc(O)c2c(C)c(CC(=O)N3C[C@H]4C[C@@H](C3)c3cccc(=O)n3C4)c(=O)oc2c1	ALR inh 85.2
CCN(CC)CCN=C(C)c1c(O)n(-c2ccccc2OC)c(=O)[nH]c1=O	none
c1ccc2c(CN3CCN(C4CCCCC4)CC3)c[nH]c2c1	none
CN(C)c1ccc(NC(=O)CN2C(=O)CN=C(c3ccccc3)c3ccccc32)cc1	ALR inh 99.4 (no result: CSC inhib)
CC(C)(C)NC(=S)N1CCn2cccc2C1c1cccnc1 (configuration not stated)	none (no result: ALR inh, CSC inhib)
Nc1ccc2c(c1)Cc1ccccc1-2	ALR inh 99
O=C(Cc1ccccc1)OCn1nnc2ccccc2c1=O	none
CN(C)c1ccc(NC(=O)CN2C(=O)CN=C(c3ccccc3)c3cc(Cl)ccc32)cc1	ALR inh 88.9
CN(C(=O)c1ccco1)C1(c2ccccc2Cl)CCCCC1=O (configuration not stated)	none
COc1cc2nc(CN3CC=C(c4ccccc4)CC3)[nH]c(=O)c2cc1OC	CSC inhib 90
NC(N)=N/N=C/c1cn(-c2ccccc2)nc1-c1cccs1	PP1 inh 16.8
